Screening data from PubChem BioAssay.
This is a sample that favours compounds with a hit; in the whole collection about 6.7% have one here.
Pf Dd2 inh – P. falciparum Dd2 growth inhibition; SYBR Green, 72 h; active compounds read low; activity change, % at 10 µM; 94,000 tested, 2.3% active; in the data active = activity change below about -80%; inconclusive = no clear call, values can overlap the other calls
C diff growth – blocks growth of Clostridium difficile; 86,000 tested, 0.25% active; Clostridium difficile clinical isolate growth, OD600, 24 h; active compounds read low; AID 1259249; growth activity, negative = inhibition, % at 16 µg/mL (by protocol);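 active = mean growth activity at or below -80% and every replicate also at or below -80%; inconclusive = mean at or below -80% but some replicate above -80%; inactive = mean growth activity above -80%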;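 note: 0% = DMSO wells and -100% = levofloxacin 16 µg/mL wells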
T cruzi growth-1 – T. cruzi proliferation inhibition | T. cruzi beta-gal in NIH3T3, GalScreen luminescence, 90 h | inhibition, % at 8.34 µM | 77,000 tested, 5.9% active | AID 624255;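 active = mean inhibition above about 93%, with at least 55% of replicates each passing it, limit read from the data, passing the limit was not always enough; inconclusive = only one of those two conditions holds; inactive = neither condition holds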
T cruzi growth-2 – Trypanosoma cruzi proliferation inhibition | shares compounds with T cruzi growth-1 | T. cruzi beta-gal in NIH3T3, GalScreen luminescence, 90 h | inhibition, % at 8.35 µM | 5,600 tested, 72% active;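 active = mean replicate inhibition above about 95% and at least 55% of replicates individually reaching it, limit read from the data; inconclusive = only one of the two criteria is met; inactive = neither criterion is met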
T cruzi growth-3 – inhibitors of T. cruzi proliferation; shares compounds with T cruzi growth-1; 5,600 tested, 21% active; T. cruzi beta-gal in NIH3T3, GalScreen luminescence, 90 h; AID 651740; inhibition, % at 2.09 µM;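 active = mean inhibition above about 95%, with at least 55% of replicates also reaching it, limit read from the data; inconclusive = meets just one of the two conditions; inactive = meets neither condition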;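 note: plate controls were neutral control median for no effect and positive control median for full effect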
NIH3T3 tox – NIH/3T3 (mouse) viability loss. 5,600 tested, 14% active. shares compounds with T cruzi growth-1. cytotoxicity (signal decrease), % at 8.35 µM. NIH/3T3 viability, CellTiter-Glo ATP luminescence, 90 h;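 active = mean signal decrease across replicates above about 35% based on untreated-well scatter, with enough replicates individually passing, limit read from the data; inconclusive = no rule stated though some were filed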;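 note: 0% = median of neutral control wells and 100% = median of positive control wells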
NIH3T3 tox 2 – NIH/3T3 (mouse) viability loss | shares compounds with T cruzi growth-1 | NIH/3T3 viability, CellTiter-Glo ATP luminescence, 90 h | inhibition, % at 24.9 µM | 5,600 tested, 56% active | AID 651744;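 active = mean loss of cell viability signal at or above a set limit, and enough replicates individually reaching it; inconclusive = meets only the mean limit or only the replicate share; inactive = meets neither condition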;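 note: 0% = median of neutral control wells and 100% = median of positive control wells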
* = called active by the depositor; u = inconclusive; x = no result shown.

SMILES	Pf Dd2 inh	C diff growth	T cruzi growth-1	T cruzi growth-2	T cruzi growth-3	NIH3T3 tox	NIH3T3 tox 2
C[C@@H]1CN([C@@H](C)CO)C(=O)Cc2cc(N(C)C)ccc2O[C@H]1CN(C)Cc1ccc(Cl)c(Cl)c1	3	12	107*	110*	64	11	107*
Cc1ccc(-c2cnc3c(c2)C(=O)N([C@H](C)CO)C[C@@H](C)[C@H](CN(C)C)O3)cc1	23	-2	10	x	x	x	x
CO[C@H]1CN(C)C(=O)c2cc(NC(=O)c3nc4ccccc4s3)ccc2OC[C@H](C)N(Cc2ccncc2)C[C@@H]1C	x	-9	100*	98*	67	13	42*
CN1C(=O)c2cc(NC(=O)c3ccc(F)c(F)c3)ccc2OC[C@@H]2O[C@H](CC(=O)N[C@@H]3CCN(Cc4ccccc4)C3)CC[C@@H]21	x	1	108*	u	87	13	54*
O=C(N[C@H]1CC[C@H](CC(=O)N2CCOCC2)O[C@H]1CO)c1ccc2c(c1)OCO2	14	-9	8	x	x	x	x
C/C=C/c1ccc([C@@H]2[C@@H](CO)N3CCCCN(C(=O)Nc4ccc(F)cc4)C[C@@H]23)cc1	-36	37	97*	108*	39	17	74*
C[C@@H]1CN([C@H](C)CO)S(=O)(=O)c2ccc(C#C[C@@H](C)O)cc2O[C@H]1CN(C)Cc1ccncc1	-35	0	104*	95*	36	15	14
C[C@H](CO)N1C[C@H](C)[C@@H](CN(C)S(=O)(=O)c2ccccc2)Oc2ccc(N(C)C)cc2C1=O	30	-2	39	x	x	x	x
COc1ccc(NC(=O)Nc2ccc3c(c2)C(=O)N([C@@H](C)CO)C[C@@H](C)[C@H](CN(C)Cc2ccc4c(c2)OCO4)OCCCC[C@@H](C)O3)cc1	-68	2	91	x	x	x	x
CC(C)C#Cc1ccc2c(c1)O[C@@H](CN(C)C(=O)Nc1ccccc1)[C@@H](C)CN([C@@H](C)CO)S2(=O)=O	-61	4	x	x	x	x	x
C[C@H]1CN([C@@H](C)CO)C(=O)c2cc(C3=CCCC3)cnc2O[C@H]1CN(C)C(=O)C1CCC1	20	1	19	x	x	x	x
O=S(=O)(c1ccccc1)N1CCCCN2[C@H](CO)[C@H](c3ccc(C#Cc4ccccn4)cc3)[C@H]2C1	-38	-3	72	x	x	x	x
O=S(=O)(c1ccc(F)cc1)N1CC[C@H]2[C@H](CO)Nc3ccc(-c4ccccc4F)cc3[C@H]21	-28	-20	26	x	x	x	x
COc1ccc(-c2ccc([C@H]3[C@@H](C#N)N(C(=O)C4CCCC4)[C@@H]3CO)cc2)cc1	-45	10	106*	78	24	12	14
COc1cccc(NC(=O)N(C)C[C@@H]2Oc3cc(C#Cc4ccncc4)ccc3S(=O)(=O)N([C@@H](C)CO)C[C@@H]2C)c1	-79	9	49	x	x	x	x
CCC(=O)N(C)C[C@@H]1Oc2cc(-c3cccc(OC)c3)ccc2S(=O)(=O)N([C@H](C)CO)C[C@H]1C	-15	4	49	x	x	x	x
COc1ccc(S(=O)(=O)Nc2ccc3c(c2)C(=O)N([C@@H](C)CO)C[C@@H](C)[C@@H](CN(C)S(=O)(=O)c2cn(C)cn2)OCCCC[C@@H](C)O3)cc1	7	0	-65	x	x	x	x
CO[C@H]1CN(C)C(=O)c2ccc(NC(C)=O)cc2OC[C@H](C)N(Cc2cc(F)ccc2F)C[C@@H]1C	-18	-3	6	x	x	x	x
CO[C@@H]1CN(C)C(=O)c2cc(NC(=O)Nc3ccccc3F)ccc2OC[C@@H](C)N(Cc2ccccc2F)C[C@H]1C	-66	0	52	x	x	x	x
Cc1ccc(-c2ccc3c(c2)O[C@@H](CN(C)Cc2ccc(F)cc2)[C@H](C)CN([C@@H](C)CO)S3(=O)=O)cc1	-62	13	u	96*	103*	63*	105*
COc1ccc(CN(C)C[C@H]2OCCCC[C@H](C)Oc3ccc(NS(=O)(=O)c4ccc(F)cc4)cc3C(=O)N([C@@H](C)CO)C[C@H]2C)cc1	-72	-13	103*	105*	66	26	103*
COCC#Cc1ccc2c(c1)O[C@H](CN(C)Cc1ccc(F)cc1)[C@@H](C)CN([C@H](C)CO)S2(=O)=O	-61	-2	85	x	x	x	x
C[C@H](CO)N1C[C@H](C)[C@H](CN(C)Cc2ccc(-c3ccccc3)cc2)Oc2ccc(NS(=O)(=O)c3cccs3)cc2C1=O	-11	8	56	x	x	x	x
CCc1cnc(N2[C@H](C#N)[C@H](c3ccc(C#Cc4ccccc4F)cc3)[C@@H]2CO)s1	-65	6	97*	101*	112*	-27	-11
C[C@@H]1CN([C@H](C)CO)C(=O)c2cc(C#CCN(C)C)cnc2O[C@H]1CN(C)C(=O)Nc1cccc(F)c1	6	5	-4	x	x	x	x
SMILES	Pf Dd2 inh	C diff growth	T cruzi growth-1	T cruzi growth-2	T cruzi growth-3	NIH3T3 tox	NIH3T3 tox 2
CO[C@H]1CN(C)C(=O)c2ccc(NC(=O)Nc3ccc(C(F)(F)F)cc3)cc2OC[C@@H](C)NC[C@@H]1C	-76	x	35	x	x	x	x
O=C(c1cccnc1)N1C[C@@H]2[C@H](c3ccccc31)[C@H](CO)N2C(=O)Nc1ccccc1	-18	-2	8	x	x	x	x
C[C@@H]1CN([C@H](C)CO)C(=O)c2cccc(NC(=O)c3ccncc3)c2O[C@H]1CN(C)Cc1ccc(C(F)(F)F)cc1	-22	-7	79	x	x	x	x
C[C@H]1CN([C@@H](C)CO)C(=O)c2cc(C#Cc3ccccc3)cnc2O[C@@H]1CN(C)C(=O)CN(C)C	-55	2	-8	x	x	x	x
COc1ccc(S(=O)(=O)Nc2ccc3c(c2)CC(=O)N([C@@H](C)CO)C[C@H](C)[C@@H](CN(C)Cc2ccccc2)O3)cc1	-10	-2	79	x	x	x	x
COCC#Cc1ccc([C@H]2[C@@H](CO)N3CCCCN(Cc4cccnc4)C[C@H]23)cc1	-11	-1	100*	96*	59	5	14
Cn1cnc(CCNC(=O)C[C@@H]2CC[C@H]3[C@@H](COC[C@H](O)CN3C(=O)C3CC3)O2)c1	4	5	12	x	x	x	x
COc1ccc(-c2ccc3c(c2)[C@@H]2[C@@H](CCN2S(=O)(=O)c2ccccc2C)[C@H](CO)N3)cc1	-55	-2	89	x	x	x	x
CCCC#Cc1ccc2c(c1)O[C@@H](CN(C)Cc1ccncc1)[C@@H](C)CN([C@@H](C)CO)S2(=O)=O	-41	8	113*	102*	96*	26	100*
O=C(Nc1cccc(F)c1)N1CCCCN2[C@@H](CO)[C@@H](c3ccc(C#CC4CC4)cc3)[C@@H]2C1	-5	18	70	x	x	x	x
Cn1cnc(S(=O)(=O)N[C@H]2C=C[C@H](CC(=O)Nc3ccccc3)O[C@H]2CO)c1	x	-1	x	x	x	x	x
